Common to all, as to test: NCI-60 one-dose screen, 48 h (100 = growth as untreated, 0 = no growth, -100 = all killed)
The test system of experiment [1] is HT29 colon. The following applies: 10 µM unless noted.
In experiment [2] the test system is SNB-75 CNS. The following applies: 10 µM unless noted.
Experiment [3] deals with SNB-19 CNS. The following applies: 10 µM unless noted.
For experiment [4], the system named is U251 CNS. Conditions: 10 µM unless noted.
Experiment [5] has as its system PC-3 prostate. The following applies: 10 µM unless noted.
The test system of experiment [6] is SK-MEL-5 melanoma. Conditions: 10 µM unless noted.
Experiment [7] concerns UACC-62 melanoma. The following applies: 10 µM unless noted.
Experiment [8] has as its system LOX IMVI melanoma. Conditions: 10 µM unless noted.
The test system of experiment [9] is SK-MEL-28 melanoma. Conditions: 10 µM.
For experiment [10], the system named is SK-MEL-2 melanoma. Conditions: 10 µM unless noted.
The subject of experiment [11] is SN12C renal. Conditions: 10 µM unless noted.
The subject of experiment [12] is UO-31 renal. The following applies: 10 µM unless noted.
The subject of experiment [13] is TK-10 renal. The following applies: 10 µM unless noted.
In experiment [14] the test system is ACHN renal. The following applies: 10 µM unless noted.
Experiment [15] has as its system CAKI-1 renal. Conditions: 10 µM unless noted.
The subject of experiment [16] is A498 renal. The following applies: 10 µM unless noted.
In experiment [17] the test system is CCRF-CEM leukemia. Conditions: 10 µM unless noted.
Experiment [18] relates to MOLT-4 leukemia. Conditions: 10 µM unless noted.
Experiment [19] concerns SR leukemia. The following applies: 10 µM unless noted.

From PubChem BioAssay (NCI) come the findings set out here.

The structures appear in SMILES notation. Compounds without any hit were thinned out: in the full panel of roughly 83,000, 20% have a hit.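 Negative percent growth values reflect cell death: -40 means 40% of the cells present at the start died, and -100 means all died.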 Unmarked numbers belong to inactive results. Calls of active or inactive are those of the source. How the source made its calls: active means growth percent below 10; inactive means the rest.

Take `CCOc1cc2c(cc1OCC)C(c1cc(C)c(O)c(C)c1)NCC2` (stereo unspecified): the growth in [1] is 98%; in experiment [2] it was 95.3%; in [3], 101%; in experiment [4], 94%; in experiment [5], 82%; in [6], 99.9%. Besides, the growth in experiment [7] was 91.3%; in [8], 99.6%; in experiment [9], 107%; in experiment [10], 98.3%; in experiment [11], 95.7%; in experiment [12] it was 73.4%. In addition, the growth in [13] is 107%; in experiment [14] it was 94.2%; in [15], 85.2%; in [16] it was 88.1%; in [17] it was 89.6%; in [18] it was 96.3%. The growth in experiment [19] was 80.7%.

As to `N#C/C(=C\c1c(-c2ccccc2)[nH]c2ccccc12)C(=O)c1ccccc1`, the growth in [1] was 16.4%; in experiment [2], 16.8%; in experiment [3] it was 44.5%; in experiment [4] it was 43.3%; in [5] it was 44.5%; in experiment [6], 21.6%. Further, the growth in experiment [7] is 36.3%; in experiment [8], 54.2%; in [9] it was 55.4%; in experiment [10], 47.8%; in experiment [11], 54.4%; in experiment [12], 37.5%. Besides, the growth in experiment [13] is 74.5%; in [14], 65.9%; in experiment [15], 42.4%; in experiment [16] it was 57.9%; in experiment [18], 38.9%; in [19] it was 52.3%.

As to `COc1cc(NC(=O)CCSc2nc3ccccc3c(=O)n2Cc2ccccc2)cc(OC)c1OC`, the growth in experiment [1] is 97.1%; in [2] it was 55.7%; in experiment [3] it was 84.9%; in experiment [4] it was 91.6%; in experiment [5] it was 66.9%; in experiment [6], 87.4%. Moreover, the growth was 64.8% in experiment [7]; 82% in experiment [8]; 102% in experiment [9]; 84.4% in experiment [10]; 82.9% in experiment [11]; 45.7% in [12]. For the same compound, the growth in experiment [13] was 108%; in experiment [14], 78.5%; in experiment [15], 72.5%; in experiment [17] it was 74.5%; in experiment [18], 69.3%.

Consider `COc1ccc(-c2cn3c(C(=O)Nc4ccccc4Cl)c(-c4ccccc4)c4c3n2CCCC4)cc1`, for which the growth in experiment [1] was 26%; in experiment [2] it was 108%; in experiment [3], 96.6%; in [4], 77.4%; in [5], 72.8%; in experiment [6] it was 84%. Further, the growth was 93.2% in experiment [7]; 66.1% in experiment [8]; 91.6% in experiment [9]; 104% in experiment [10]; 82.7% in experiment [11]; 62.8% in experiment [12]. In addition, the growth in experiment [13] was 72.2%; in [14] it was 80.9%; in experiment [15] it was 81.6%; in experiment [17] it was 66%; in experiment [18], 69.8%; in [19], 62.8%.

Take `c1ccc(-c2ccc(-c3nc4ccccc4[nH]3)cc2)cc1`: the growth in experiment [1] was 52.9%; in experiment [2], 55.4%; in experiment [3] it was 106%; in [4], 90.6%; in experiment [5], 76.8%; in [6], 100%. For the same compound, the growth is 103% in [7]; 84.1% in [8]; 93.2% in experiment [9]; 101% in experiment [10]; 92.9% in experiment [11]; 67.4% in experiment [12]. The growth in [13] was 84.7%; in experiment [14] it was 90.7%; in [15], 93.6%; in [16], 88.6%; in experiment [17], 38.4%; in experiment [18] it was 56.9%. For the same compound, the growth in experiment [19] is 58.8%.

Turning to `Oc1c(C(Nc2ccccn2)c2cccc(Oc3ccccc3)c2)ccc2cccnc12` (stereo unspecified), the growth in experiment [1] is -93.5% (active); in experiment [2], -99.1% (active); in experiment [3] it was -80.7% (active); in experiment [4], -89.2% (active); in experiment [5], -90.3% (active); in [6] it was -68.1% (active). Moreover, the growth in experiment [7] is -86.6% (active); in experiment [8], -86.5% (active); in [9], -97.2% (active); in experiment [10], -82.9% (active); in experiment [11], -89.4% (active); in [12] it was -90.4% (active). In addition, the growth is -90.9% (active) in experiment [13]; -88.8% (active) in experiment [14]; -90.3% (active) in experiment [15]; -61% (active) in [16]; -59% (active) in experiment [17]; -70.1% (active) in experiment [18]. The growth in experiment [19] was -49.7% (active).

For `CC1(C)CC2(C)OC2C2(C1)N=NC(=Nc1ccccc1)O2` (stereo unspecified), the growth in [1] is 25.1%; in experiment [2], 84.8%; in [3], 86%; in experiment [4], 84.4%; in experiment [5], 62.5%; in experiment [6], 61.5%. For the same compound, the growth in experiment [7] was 73.1%; in experiment [8] it was -51.9% (active); in experiment [9], 70.3%; in experiment [10], 76.6%; in experiment [11] it was 61.9%; in experiment [12] it was 20.8%. Besides, the growth is 13.6% in [13]; 21.2% in experiment [14]; 57.4% in [15]; 10.7% in experiment [17]; 19.9% in experiment [18]; 11.3% in [19].

Take `O=S(=O)(c1ccc(NC(=S)NC23CC4CC(CC(C4)C2)C3)cc1)N1CCCCC1`: the growth was 94.1% in [1]; 93.3% in [2]; 99.9% in experiment [3]; 85.2% in [4]; 8.79% (active) in [5]; 87.7% in [6]. The growth in experiment [7] was 80.8%; in experiment [8], 96.9%; in experiment [9], 95%; in [10], 106%; in [11], 96.5%; in experiment [12], 61.6%. The growth is 93.6% in [14]; 61.8% in [15]; 78.8% in experiment [16]; 13.9% in experiment [17]; -14.7% (active) in experiment [18]; -21.9% (active) in [19].
